Screens from PubChem BioAssay.
EWS-Fli inh: inhibitors of EWS/Fli oncoprotein transcriptional activity; A673 NR0B1-luciferase reporter, viability-normalised; 0.67% of 350,000 active; inhibition, % at 12.6 µM;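 active = mean inhibition of at least 50% after viability correction, with every replicate also passing that limit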;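 note: firefly luciferase signal divided by Alamar Blue viability fluorescence both relative to DMSO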
LMP1 NFkB inh: Epstein-Barr LMP1 NF-kappaB reporter inhibition. AID 504558. 0.69% of 350,000 active. LMP1-induced NF-kappaB luciferase reporter cells, luminescence. inhibition, % at 12.5 µM; in the data active = inhibition above about 41%;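 note: 0% = neutral control wells and 100% = reference inhibitor control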
LGR2 inh: inhibitors of bursicon-induced Drosophila LGR2 receptor cAMP signaling. 0.35% of 380,000 active. inhibition, % at 9.99 µM. HEK293 LGR2, CRE-luciferase, bursicon-stimulated, 4 h. AID 720647;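 active = drop in luminescence signal, shown as inhibition above about 50% in the replicate tests, limit read from the data, passing the limit was not always enough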;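 note: agonist challenge used bursicon conditioned medium at about half maximal strength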
TROY signal inh: TROY signaling inhibition. 0.98% of 360,000 active. inhibition, % at 10 µM. Q293 LMP1-TROYcd NF-kB luciferase reporter, 4 h;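 active = compounds whose plate-normalised and pattern-corrected inhibition of the luciferase reporter signal at the single screening dose is 50% or more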
TWEAK Fn14 block: blocks TWEAK-Fn14 interaction in a reporter cell assay; TWEAK-stimulated Fn14 reporter cells, luciferase luminescence, 8 h; inhibition, % at 10 µM; 2% of 360,000 active; in the data active = inhibition above about 50%
* hit, by the source's call; / = not tested or not shown. Hits are enriched below; roughly 2.5% of the tested compounds scored in any of these assays.

SMILES | EWS-Fli inh | LMP1 NFkB inh | LGR2 inh | TROY signal inh | TWEAK Fn14 block
CCN1CC(=O)N2[C@H](C1)[C@H](c1ccc(-c3ccccc3F)cc1)[C@@H]2CO | -8 | / | -9 | / | /
COc1ccc(-n2c(C)cc(/C=C3\C(=O)NN(c4ccccc4)C3=O)c2C)cc1 | / | -11 | -59 | -76 | 2
COCC#Cc1ccc2c(c1)O[C@H](CN(C)C(=O)C1CCC1)[C@H](C)CN([C@@H](C)CO)S2(=O)=O | 3 | / | 16 | / | /
Cc1[nH]c(=S)[nH]c(=O)c1CCOc1ccccc1 | / | 2 | / | -10 | 14
CCCC(=O)N1CCC2(CC1)CN(C(=O)CN1CCOCC1)[C@H](CO)c1c2c2ccc(OC)cc2n1C | 8 | / | -34 | / | /
O=C(Nc1nc2ccc(Cl)cc2s1)c1ccco1 | / | 3 | / | 7 | 58*
O=C(C[C@H]1C[C@@H]2c3cc(NC(=O)NC4CCCC4)ccc3O[C@@H]2[C@@H](CO)O1)NCc1ccccc1F | -4 | / | -1 | / | /
COc1cc(-c2noc(C)c2C#Cc2ccsc2)cc(OC)c1OC | 59* | 3 | -2 | -15 | 12
c1ccc2sc(SCSc3nc4ccccc4s3)nc2c1 | -26 | -22 | -21 | -50 | -90
CCOc1cc2[nH]c(=O)n(CCCN3CCN(c4ccc(OC)cc4)CC3)c(=O)c2cc1OCC | 2 | 3 | -13 | 3 | 87*
CCN(CC)S(=O)(=O)c1ccc(C)c(NC(=O)CNCc2ccccc2OC)c1 | 9 | -1 | -5 | -3 | -1
CC(c1ccco1)N(C(=O)c1ccccc1NS(=O)(=O)c1ccc(Cl)c([N+](=O)[O-])c1)c1ccccn1 (stereo not given) | 21 | 4 | 9 | 71* | 38
CNS(=O)(=O)c1cc(NC(=O)c2cncn2-c2ccccc2)ccc1C | 5 | -5 | 6 | 11 | 79*
CCCNC(=O)C[C@@H]1CC[C@@H]2[C@H](COC[C@@H](O)CN2Cc2cccc(F)c2)O1 | 1 | / | -1 | / | /
O=C1c2ccccc2NC(c2cnc3ccccc3n2)N1O (stereo not given) | / | 0 | / | 26 | 74*
COc1cc(/C=C/c2nc(N)nc(-c3ccccc3O)n2)cc(OC)c1OC | / | -40 | -7 | 18 | 53*
O=C(C1CC1)N1CC(=O)N2[C@H](CO)[C@@H](c3ccc(C#Cc4cccc(F)c4)cc3)[C@H]2C1 | 5 | / | 4 | / | /
C[C@H]1CN([C@@H](C)CO)C(=O)c2cc(NS(=O)(=O)c3ccccc3)ccc2O[C@H]1CN(C)Cc1ccc(C(=O)Nc2ccccc2N)cc1 | 47 | / | -7 | / | /
CCCNC(=O)Nc1ccc2c(c1)C(=O)N(C)C[C@H](OC)[C@@H](C)CN(C(C)=O)[C@H](C)CO2 | -2 | / | -5 | / | /
COc1ccc(-c2nc(NC(=O)c3cc(C(C)(C)C)nn3C)sc2C)cc1 | / | 24 | / | 30 | 68*
O=C(O)CCSc1ncnc2sc(-c3ccccc3)cc12 | 69* | 31 | 12 | 63* | 86*
Cc1nc(SCC(=O)NCC2CCCO2)c2c3c(sc2n1)CCC3 (stereo not given) | 4 | -4 | -3 | 0 | 15
COCCN(C(=O)c1csnn1)C(C(=O)NC1CCCC1)c1ccc(C)cc1 (stereo not given) | 4 | -18 | 3 | -1 | -5
C[C@@H]1CCCCO[C@H](CN(C)Cc2ccncc2)[C@H](C)CN([C@@H](C)CO)C(=O)c2cc(NC(=O)c3ccccc3)ccc2O1 | 58* | / | -6 | / | /
CCc1cc2c(COC(=O)c3cccc(NS(C)(=O)=O)c3)cc(=O)oc2cc1O | / | 2 | -20 | 53* | 55*
SMILES | EWS-Fli inh | LMP1 NFkB inh | LGR2 inh | TROY signal inh | TWEAK Fn14 block
Cc1nc2ccccc2c2oc(C(=O)NCC3COc4ccccc4O3)cc12 (stereo not given) | 2 | 0 | -24 | 73* | 93*
COc1ccc2c3c(n(C)c2c1)[C@@H](CO)N(CC1CCCCC1)CC31CN(C(C)=O)C1 | 7 | / | -21 | / | /
CCOC(=O)C1=C(C)NC(SC)=C(C#N)C1CC(C)C (stereo not given) | 54* | -1 | 9 | 11 | 2
O=C1C=CC(=Nc2ccc3c(c2)Cc2ccccc2-3)O1 | -10 | -6 | -28 | 65* | 29
CC(C)CNS(=O)(=O)c1ccc(CCC(=O)Nc2cc(Cl)ccc2Oc2ccccc2)cc1 | / | -6 | 13 | 22 | 49
O=[N+]([O-])c1cc([N+](=O)[O-])c2cc3ccccc3nc2c1 | 72* | -8 | 11 | 33 | 93*
COc1cc2nc(NC(=O)c3ccco3)sc(=O)c2cc1OC | -2 | 42* | 19 | -5 | 71*
CCOc1ccc(CNc2ccc(N3CCN(Cc4ccccc4)CC3)cc2)cc1 | 11 | 4 | 4 | 12 | 24
COc1ccc(CNC(=O)c2cc3c(C)nc4ccccc4c3o2)c(OC)c1 | / | / | / | 48 | 38
COc1ccccc1Nc1ccc2c(O)cc(S(=O)(=O)O)cc2c1 | 1 | -8 | -4 | 17 | 79*
N/C(=N\OC(=O)c1ccc(Cl)c([N+](=O)[O-])c1)c1ccccn1 | -13 | -8 | 7 | -1 | 2
COc1cccc(-c2ccc3n(c2=O)C[C@@H]2[C@@H](CO)[C@H](C(=O)NCC4CC4)N(C)[C@H]32)c1 | 4 | / | 5 | / | /
COc1ccc2[nH]cc(C(=O)CCl)c2c1 | 25 | -10 | 18 | 12 | 57*
Cc1cc(=O)oc2cc(OCC(=O)Nc3nnc(C(C)C)s3)ccc12 | / | -9 | / | -1 | 77*
CC(C)CN=C(NS(=O)(=O)c1ccccc1)C(Cl)(Cl)Cl | 45 | 19 | 94* | 51* | 99*
COc1ccccc1N=C1SC(C(=O)Nc2cccc(Cl)c2Cl)C(N)=C1C(N)=O (stereo not given) | 55* | 3 | -5 | 5 | 14
Cc1ccc(NC(=O)Cn2nc(C)c3ccccc3c2=O)cc1 | / | 0 | / | / | 72*
C/C=C/c1ccc2c(c1)O[C@@H](CN(C)C(=O)c1ccncc1)[C@@H](C)CN([C@@H](C)CO)S2(=O)=O | -3 | / | -7 | / | /
Cc1cc(/C=N/NC(=O)c2cccc([N+](=O)[O-])c2)c(C)n1-c1ccc(Cl)cc1Cl | / | 6 | / | / | 95*
CCCC(C)C(=O)Nc1cccc(NC(C)=O)c1 (stereo not given) | / | 3 | / | 5 | -8
CSCC[C@H](NC(=O)OC(C)(C)C)C(=O)N/N=C/c1ccc2nccnc2c1 | -4 | -107 | -9 | -30 | -17
COc1ccc([C@H]2CC(=O)C=C(c3ccnc4ccc(Cl)cc34)C2)cc1 | 24 | 9 | 10 | 39 | 52*
Cc1noc(C)c1NC(=O)N(C)C[C@H]1Oc2ccc(NC(=O)Nc3ccccc3)cc2CC(=O)N([C@@H](C)CO)C[C@H]1C | -4 | / | 6 | / | /
COc1ccc(S(=O)(=O)Nc2cccc(S(=O)(=O)N3CCCCC3)c2)cc1 | 11 | 4 | -9 | 5 | -31
COc1ccc2c(c1)c(CC(=O)Nc1nnc(C3CC3)s1)c(C)n2C(=O)c1ccc(Cl)cc1 | -33 | 48* | 24 | 53* | 58*
CCOC(=O)Cc1ccc(Nc2nc(NCc3ccccc3)nc3ccsc23)cc1 | 8 | / | -4 | 57* | 93*
O=C(c1cccc(F)c1)N1CC(=O)N2[C@H](C1)[C@@H](c1ccc(C3=CCCC3)cc1)[C@@H]2CO | 3 | / | -19 | / | /
Cc1nn(C)c(C)c1S(=O)(=O)N1CCC(C(=O)Nc2ccc3c(c2)OCCO3)CC1 | 0 | 19 | -7 | 66* | 79*
